Results published in PubChem BioAssay AID1851 (National Center for Advancing Translational Sciences (NCATS), 2009).
Out of some 16,000 compounds screened, about 5,100 (32%) were called active. Inconclusive results (about 25%) are left out. Calls follow the shape of the dose curve; as a rule, active = well fitted curve in the direction sought with a large enough effect; inconclusive = small, poorly fitted or top-dose-only effect, or effect the other way; inactive = no such curve, though single readings can be large or run the other way. The list shows a part of the results.

target: Cytochrome P450 3A4 (Homo sapiens) (UniProt P08684); test: Cytochrome panel assay with activity outcomes; conditions: recombinant CYP, pro-luciferin dealkylation, luminescence, p450-cyp3a4; series mostly up to 57.1 µM
% is scaled to controls: 0 for no effect and ±100 for the full control effect.

Chain of Cytochrome P450 3A4 (Homo sapiens) (P08684 whole entry, looked up): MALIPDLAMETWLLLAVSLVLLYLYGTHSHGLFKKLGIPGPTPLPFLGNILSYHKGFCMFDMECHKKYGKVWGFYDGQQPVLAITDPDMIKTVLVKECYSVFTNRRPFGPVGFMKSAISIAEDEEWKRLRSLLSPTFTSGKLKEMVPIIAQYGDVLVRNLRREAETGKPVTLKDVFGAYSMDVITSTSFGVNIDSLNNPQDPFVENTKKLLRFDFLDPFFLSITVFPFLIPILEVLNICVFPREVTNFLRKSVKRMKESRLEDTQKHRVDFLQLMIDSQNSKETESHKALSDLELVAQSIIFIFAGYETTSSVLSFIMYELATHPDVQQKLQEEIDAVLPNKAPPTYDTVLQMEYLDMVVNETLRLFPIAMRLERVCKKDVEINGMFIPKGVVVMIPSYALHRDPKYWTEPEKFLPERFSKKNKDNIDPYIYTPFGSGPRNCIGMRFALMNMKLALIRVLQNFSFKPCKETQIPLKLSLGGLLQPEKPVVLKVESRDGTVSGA

| SMILES | AC50 | activity, negative = inhibition |
| --- | --- | --- |
| Cc1ccc(-c2csc(N/N=C/c3ccco3)n2)cc1 | – | -6.49% [at 2.29 µM] (inactive) |
| COC(=O)[C@H](CCSC)NC(=O)NCc1ccccc1F | 15.8 µM (active) | – |
| Brc1cc2c(cc1/C=N/Nc1nc(N3CCCC3)nc(N3CCOCC3)n1)OCO2 | 2.82 µM (active) | – |
| Cc1noc(NS(=O)(=O)c2ccc(N)cc2)c1C | inactive | – |
| O=C(NCCO)c1cc2c(s1)CCC2 | inactive | – |
| CCOC(=O)CSc1cc(C(F)(F)F)nc(-c2ccccn2)n1 | inactive | – |
| Cc1nonc1NC(=O)N1CCCC1 | inactive | – |
| Cc1cc(NC(=O)Nc2ccc(F)cc2)no1 | inactive | – |
| NC(=NCCC[C@H](N)C(=O)O)NO | inactive | – |
| O=[N+]([O-])c1cc(C(F)(F)F)ccc1NCCCCNS(=O)(=O)c1ccc2ccccc2c1 | 14.1 µM (active) | – |
| Cn1c(=O)c2c(ncn2CCO)n(C)c1=O | – | -5.85% [at 25.6 µM] (inactive) |
| COc1cccc(-c2noc(-c3cccnc3)n2)c1 | 5.01 µM (active) | – |
| N#CCCn1c(=O)c(-c2cccc(C#N)c2)nc2cnc(Oc3cccc(Cl)c3)nc21 | inactive | – |
| NC(=O)c1cc[n+](CC2=C(C(=O)[O-])N3C(=O)[C@@H](NC(=O)Cc4cccs4)[C@@H]3SC2)cc1 | inactive | – |
| Cc1ccc(NC(=O)CC2CS(=O)(=O)CC2CC(=O)Nc2ccc(C)c(C)c2)cc1C (stereo not given) | 3.98 µM (active) | – |
| N#C/C(=C\c1c[nH]c2ccccc12)C(=O)c1ccc(O)c(O)c1 | 7.94 µM (active) | – |
| Cc1cc(C2CCCCC2)n(O)c(=O)c1 | – | -26.4% [at 25.6 µM] (inactive) |
| O=C(O)c1cc(S(=O)(=O)NCC2CCCO2)ccc1Cl (stereo not given) | inactive | – |
| COc1ccc2[nH]cc(CCNc3ncncc3-c3ccccc3CN(C)C)c2c1 | 0.631 µM (active) | – |
| Cn1cc(-c2nc3cnc(Oc4ccccc4)nc3n(Cc3cccs3)c2=O)c2ccccc21 | inactive | – |
| COc1ccccc1NC(=S)NNC(=O)c1c(Cl)c(C)nn1C | 15.8 µM (active) | – |
| Cc1cc(C=C(C#N)C#N)c(C)n1-c1ccccc1 | inactive | – |
| CN(C)C(=O)Oc1cccc([N+](C)(C)C)c1 | inactive | – |
| COc1ccc(/C=C2\CCCC3C2=NN(C(=O)c2ccco2)C3c2ccc(OC)c(OC)c2)cc1OC (stereo not given) | 7.94 µM (active) | – |

| SMILES | AC50 | activity, negative = inhibition |
| --- | --- | --- |
| CC(=O)O[C@]1(C)N=NC2(CCCCC2)O1 | – | -7.61% [at 11.4 µM] (inactive) |
| CCC(C)NC(=O)C1c2cc(OC)c(OC)cc2C(=O)N(C)C1c1cccs1 (stereo not given) | 5.62 µM (active) | – |
| CN1CCN(c2ncc3nc(-c4ccc(Cl)cc4)c(=O)n(CCC#N)c3n2)CC1 | inactive | – |
| CCSC1=C(C#N)C2(CCCCC2)C(C#N)=C(N)N1 | 8.91 µM (active) | – |
| O=C(O)/C=C\C(=O)N1Cc2cc3ccccc3nc2C1 | – | -8.05% [at 11.4 µM] (inactive) |
| CN(C)C(=O)c1ccc(-c2cncnc2NCc2ccccc2)cc1 | 2.51 µM (active) | – |
| CCCNC(=O)OC[C@@H]1O[C@H](CCO/N=C\[C@@H](C)[C@H](OCc2ccccc2)C(C)C)C=C[C@@H]1Oc1ccc(OC)cc1 | 3.98 µM (active) | – |
| CO[C@@H]1COC(=O)[C@H](C)NC(=O)C/C=C\[C@@H](C)[C@@H](NS(=O)(=O)c2ccc(C)cc2)COC(=O)C/C=C\[C@@H]1C | – | 5.93% [at 11.4 µM] (inactive) |
| Cc1cc(NC(=O)C2CCCC2)n(-c2nc3ccccc3[nH]2)n1 | 11.2 µM (active) | – |
| COc1ccc(C)cc1NC(=O)CSc1nnc(-c2ccc(OC)c(OC)c2)n1N | 7.94 µM (active) | – |
| CCCCN1C(=O)NC(NC(=O)c2ccco2)(C(F)(F)F)C1=O (stereo not given) | – | 2.31% [at 2.29 µM] (inactive) |
| COc1ccccc1CCn1c(=O)c(-c2cn(C)c3ccccc23)nc2cncnc21 | 2.51 µM (active) | – |
| CCOc1cc(/C=C2/C(=N)N3C=CSC3=NC2=O)ccc1OCCCOc1ccccc1C | 15.8 µM (active) | – |
| O=C(c1cnccn1)N1CCC2(CCCN(C(c3ccccc3)c3ccccc3)C2)CC1 | 1.58 µM (active) | – |
| CO/N=C\[C@@H](OC)[C@H](C)/C=C\CC(=O)OC | – | -11.6% [at 11.4 µM] (inactive) |
| O=c1cc(-c2ccccc2)[nH]n1-c1ccc([N+](=O)[O-])cc1 | 14.1 µM (active) | – |
| CN1CCN(c2ncc3nc(-c4cn(C)c5ccccc45)c(=O)n(-c4ccccc4)c3n2)CC1 | 25.1 µM (active) | – |
| COc1ccccc1NCc1nnc(SCC(=O)N/N=C/c2ccco2)n1-c1ccc(Cl)cc1Cl | 5.01 µM (active) | – |
| CCN(CC)CCNC(=O)c1cc(Cl)c(N)cc1OC | inactive | – |
| COc1ccc2[nH]cc(CCNc3cc(-c4ccc(C(=O)N(C)C)cc4)ncn3)c2c1 | 6.31 µM (active) | – |
| COc1ccc2[nH]c3cc4c(=O)c5cc(OC)ccc5[nH]c4cc3c(=O)c2c1 | – | -0.294% [at 11.4 µM] (inactive) |
| CC(NC(=O)c1ccc(Cn2cc([N+](=O)[O-])cn2)o1)c1ccccc1 (stereo not given) | 25.1 µM (active) | – |
| O=C(O)c1sc2cc(C(F)(F)F)cnc2c1-c1ccccc1 | inactive | – |
| Cc1nc2ccccn2c1/C(O)=C1\C(=O)C(=O)N(CCN2CCOCC2)C1c1cccnc1 (stereo not given) | inactive | – |

| SMILES | AC50 | activity, negative = inhibition |
| --- | --- | --- |
| O=C1Nc2ccc([N+](=O)[O-])cc2C1(O)N1CCCCCC1 (stereo not given) | 3.55 µM (active) | – |
| NS(=O)(=O)c1cccc2c1c([N+](=O)[O-])cc1nc(O)c(O)nc12 | inactive | – |
| Cc1cc(C)c(-c2noc(C(=O)OC(C)(C)C)c2C(=O)OC(C)(C)C)c(C)c1 | – | -8.97% [at 2.29 µM] (inactive) |
| Cc1cc(SC(C)C(=O)Nc2c(C)n(C)n(-c3ccccc3)c2=O)nc2ccccc12 (stereo not given) | 12.6 µM (active) | – |
| O=C1C2=CC[C@H]3C(=O)N(c4cccc(Oc5ccccc5)c4)C(=O)[C@@H]3[C@@H]2[C@H](O)[C@@H]2O[C@H]12 | – | -4.92% [at 11.4 µM] (inactive) |
| CC(=O)c1cccc(NC(=O)Cc2ccc3c(c2)CCCC3)c1 | inactive | – |
| CN(C(=O)c1c(O)c2ccccc2n(C)c1=O)c1ccccc1 | inactive | – |
| NCCCc1c(-c2ccccc2)nc(N)[nH]c1=O | – | 1.03% [at 11.4 µM] (inactive) |
| O=C(Nc1cc(C(F)(F)F)ccc1N1CCCCC1)c1ccc(Br)o1 | inactive | – |
| CC1(C)C(=O)C(c2ccccc2)=C2CN3C(=O)N(CCc4ccccc4)C(=O)C3(Cc3ccc(F)cc3)C=C21 (stereo not given) | 3.16 µM (active) | – |
| O[C@H](COc1ccccc1)CN1CCCCC1 | – | -3.03% [at 11.4 µM] (inactive) |
| C[N+]1(C)CCC[C@@H](OC(=O)C(O)(c2ccccc2)c2ccccc2)C1 | inactive | – |
| Fc1ccc(Nc2ccnc(-c3ccc4c(c3)OCO4)n2)cc1 | 2 µM (active) | – |
| CN(C)CCNS(=O)(=O)N(C)C | – | -13.5% [at 11.4 µM] (inactive) |
| CS(=O)(=O)N1CCC2(CCCN(c3ccncc3)C2)CC1 | inactive | – |
| Cc1cccc(CNc2ncnc3ccc(-c4ccc5c(c4)OCO5)cc23)c1 | 2 µM (active) | – |
| CC(CCc1ccccc1)NC(=O)C(=O)NCCO (stereo not given) | inactive | – |
| Cc1cccc(C(=O)NNC(=O)C2CCCO2)c1 (stereo not given) | inactive | – |
| Cc1cccc(C)c1NC(=O)[C@H](C)N | inactive | – |
| CS(=O)(=O)N1CCC2(CCN(c3cccc(-c4ccccc4)c3)CC2)CC1 | inactive | – |
| COc1ccc(CNC(=O)c2cnc(C)cn2)cc1 | 2 µM (active) | – |
| CCCOc1ccccc1-c1nc2n[nH]nc2c(=O)[nH]1 | inactive | – |
| Cc1cc(=O)oc(C)c1C(=O)NCCCN1CCN(c2ccc(F)cc2)CC1 | inactive | – |
| Nc1nc2n[nH]nc2c(=O)[nH]1 | inactive | – |

| SMILES | AC50 | activity, negative = inhibition |
| --- | --- | --- |
| O=C(O)c1ccc(NCc2nc3cc4ccccc4cc3[nH]2)cc1 | – | -11.9% [at 11.4 µM] (inactive) |
| COc1cccc(-c2csc(N3CCN(C(=S)Nc4ccccc4)CC3)n2)c1 | 8.91 µM (active) | – |
| COc1ccc(CCn2c(C)cc(C(=O)CSc3nc(N)cc(=O)[nH]3)c2C)cc1 | 2.51 µM (active) | – |
| CCCN(CCC)C(=S)NC(=O)c1ccc(Cl)cc1Cl | 14.1 µM (active) | – |
| COCCCNC(=O)CN(c1ccc(OC)cc1)S(=O)(=O)c1ccc(NC(C)=O)cc1 | 12.6 µM (active) | – |
| CCn1c(SCC(=O)c2ccc(OC)cc2)nnc1C1CC1 | 22.4 µM (active) | – |
| CC(C)NC(=O)N1CCCC2(CCN(C(=O)c3ccncc3)CC2)C1 | 15.8 µM (active) | – |
| Cc1ccc(C(=O)N/N=C/c2cc(C)n(-c3ccc(Br)cc3)c2C)cc1[N+](=O)[O-] | inactive | – |
| C[C@H]1NC(=O)NC1=O | inactive | – |
| CCCc1nnc(SCC(=O)N2CCCCC2)n1CCCOC | inactive | – |
| Cc1nonc1NC(=O)OCCN1CCOC1=O | inactive | – |
| CCOc1ccccc1C1C(C(N)=O)=C(C)Nc2nc(-c3ccc(OC)cc3)nn21 (stereo not given) | 12.6 µM (active) | – |
| CS(=O)(=O)Nc1cccc(-c2ccc3ncnc(Nc4ccc(F)cc4)c3c2)c1 | 7.94 µM (active) | – |
| COC(=O)c1sccc1NC(=O)c1cc(-c2cc(C)ccc2C)nc2ccccc12 | 4.47 µM (active) | – |
| Cc1ccc(C(=O)NNC(=S)NC(=O)c2ccc(Cl)cc2)cc1 | 14.1 µM (active) | – |
| CC(=O)NCCNc1cc(-c2ccccc2C)ncn1 | inactive | – |
| Cc1ccccc1CS(=O)(=O)CCC(=O)NCCCN1CCN(c2ccccc2F)CC1 | 11.2 µM (active) | – |
| COc1ccc(NC(=O)N2CCCC2C(=O)Nc2ccccc2)cc1 (stereo not given) | inactive | – |
| COC(=O)C/C=C1\c2ccccc2[C@H](OC)[C@H]1C | – | -2.89% [at 11.4 µM] (inactive) |
| O=C(C[N+]1(c2ccccc2)CCOCC1)c1ccccc1 | – | -14.4% [at 11.4 µM] (inactive) |
| CC(=O)Nc1ccc(OCC(O)Cn2c3ccccc3c3ccccc32)c(C)c1 (stereo not given) | 3.98 µM (active) | – |
| COCCn1c(=O)c(C)nc2cnc(N3CCN(C)CC3)nc21 | inactive | – |
| COc1ccc(CCN(C)Cc2ccc(OCc3ccccc3)c(OC)c2)cc1OC | 0.631 µM (active) | – |
